# Assay results reported in PubChem BioAssay AID1851 (National Center for Advancing Translational Sciences (NCATS), 2009).
# “And” between values parts separate entries of the source, which are not always exact repeats. Equal values may be shown once. Out of some 16,000 compounds screened, about 5,700 (36%) were called active. Inconclusive results (about 24%) are left out. Calls follow the shape of the dose curve; as a rule, active = well fitted curve in the direction sought with a large enough effect; inconclusive = small, poorly fitted or top-dose-only effect, or effect the other way; inactive = no such curve, though single readings can be large or run the other way. This is one part of the list. Square brackets hold non-standard residues; d marks the D form. Peptide text beside a SMILES is read from it.
# Target: Cytochrome P450 1A2 (Homo sapiens) (UniProt P05177)
# Assay: Cytochrome panel assay with activity outcomes
# Conditions: recombinant CYP, pro-luciferin dealkylation, luminescence, p450-cyp1a2; series mostly up to 57.1 µM; activity, negative = inhibition: at the top concentration
# % is scaled to controls: 0 for no effect and ±100 for the full control effect.
# Sequence of Cytochrome P450 1A2 (Homo sapiens) (P05177 whole entry, looked up): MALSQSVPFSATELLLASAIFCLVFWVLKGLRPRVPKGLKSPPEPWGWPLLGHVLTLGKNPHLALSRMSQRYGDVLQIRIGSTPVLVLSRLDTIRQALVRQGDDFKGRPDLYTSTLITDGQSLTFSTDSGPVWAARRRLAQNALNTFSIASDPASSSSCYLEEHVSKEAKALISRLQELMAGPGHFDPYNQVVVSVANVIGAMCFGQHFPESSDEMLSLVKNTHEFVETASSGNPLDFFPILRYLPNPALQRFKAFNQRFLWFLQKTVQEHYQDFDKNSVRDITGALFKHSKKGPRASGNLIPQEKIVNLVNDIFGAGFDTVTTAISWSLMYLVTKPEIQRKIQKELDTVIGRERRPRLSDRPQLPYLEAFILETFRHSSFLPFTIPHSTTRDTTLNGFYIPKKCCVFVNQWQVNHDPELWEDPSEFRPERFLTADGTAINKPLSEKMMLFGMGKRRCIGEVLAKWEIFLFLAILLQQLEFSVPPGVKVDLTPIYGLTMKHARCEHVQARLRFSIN
SMILES,"activity, negative = inhibition",AC50
NC(=O)c1ccc(N2CCCCC2)c(N2C(=O)C3CC=CCC3C2=O)c1 (stereo not drawn),13.4% (inactive),–
COc1ccc(-c2cc(C(=O)Nc3nc4c(C)cccc4s3)c3ccccc3n2)cc1OC,-21.2% (inactive),–
O=C(Nc1ccccc1N1CCOCC1)c1cnccn1,–,4.47 µM (active)
CC(=O)Nc1cccc(N2C(=O)CCC2=O)c1,1.31% (inactive),–
CN(C)Cc1ccccc1-c1cc(-n2ccnc2)ncn1,–,5.01 µM (active)
COc1ccccc1-c1nnc(SCc2nc3ccccc3s2)n1C,–,14.1 µM (active)
Cn1ncc2c(NCCc3ccccc3)nc(Cl)nc21,–,2.51 µM (active)
Cc1nc(SCC(=O)Nc2ccc(N3CCOCC3)cc2)nc(C)c1C,-16.3% (inactive),–
CN(C)c1ccc(-c2nc(NC3CCNCC3)c3ccccc3n2)cc1,–,15.8 µM (active)
CN1CCN(CC(=O)N2c3ccccc3Sc3cc4ccccc4cc32)CC1,-21.6% [at 2.29 µM] (inactive),–
c1cc(CNCCN2CCNCC2)ccn1,-16% [at 11.4 µM] (inactive),–
NCC(=O)N[C@H](CO)C(=O)O (H-Gly-[dS]-OH),-8.79% [at 11.4 µM] (inactive),–
CCOc1ccc(N2C(=O)CN=C2Nc2ccccc2Cl)cc1,-17.1% (inactive),–
Nc1ccc(C(=O)N/N=C/c2ccccc2)cc1,–,25.1 µM (active)
CC(C)(C)OC(=O)COc1cc(OCC(=O)OC(C)(C)C)c2c(=O)cc(-c3ccccc3)oc2c1,-27.5% (inactive),–
CCCC(=O)N1c2ccccc2C(N(C(C)=O)c2ccccc2)CC1C (stereo not drawn),-9.48% (inactive),–
COc1ccccc1-c1ccc2ncnc(NCCN3CCOCC3)c2c1,–,15.8 µM (active)
O=P(Cc1cc[n+]([O-])cc1)(c1ccccc1)c1ccccc1,13.4% (inactive),–
COc1cc2c(cc1OC)-c1cc3ccc(OC)c(OC)c3c[n+]1CC2,-11.4% [at 25.6 µM] (inactive),–
COC(=O)[C@H](C)NC(=O)[C@@H](C)CO,-7.75% [at 11.4 µM] (inactive),–
C[C@H]1CCCC2(CC[N+](C)(CCC[N+](C)(C)C)CC2)C1 (stereo partly drawn),-9.21% [at 11.4 µM] (inactive),–
Cn1cc(-c2nnc(-c3ccccc3)o2)c2ccccc21,–,2 µM (active)
CSc1nc2ccccc2cc1/C=C(\C#N)c1cccc(C)c1,–,3.55 µM (active)

SMILES,"activity, negative = inhibition",AC50
OCCNc1nc(SCc2ccccc2)nc2sc3c(c12)CCC3,–,1 µM (active)
COc1ccccc1CN1CC[C@@]2(CCCN(S(C)(=O)=O)C2)C1,-14.3% (inactive),–
FC(F)(F)c1nnc2c(Sc3ccccc3)nc3ccc(Cl)cc3n12,–,0.708 µM (active)
COc1ccc(Nc2nc(N)nc(CSc3n[nH]c(-c4ccccc4)n3)n2)cc1,–,15.8 µM (active)
Cc1c(C(=O)Nc2ccc(OCc3ccccc3)cc2)cccc1[N+](=O)[O-],-26.7% (inactive),–
CN(C)/C=C/C(=O)c1ccc(Cl)cc1,–,4.47 µM (active)
Cc1cc2ccccc2c(=O)n1CC(=O)NCC(=O)N1CCCC1,-2.57% (inactive),–
N[C@@H](Cn1ccc(=O)n(Cc2ccccc2C(=O)O)c1=O)C(=O)O,-16.3% (inactive),–
COc1ccc(Cl)cc1N=Nc1ncc[nH]1,–,0.631 µM (active)
O=C(O)C1(Nc2ccc(Cl)cc2)CCCC1,-2.69% [at 11.4 µM] (inactive),–
Cc1cccc(-c2c3c(=O)n(C)c(=O)n(C)c3cn2C2CCCCC2)c1,-28.2% (inactive),–
CC(=O)NCCNc1nc(-c2c(C)noc2C)nc2ccccc12,–,1.58 µM (active)
N[C@@H](Cc1c[nH]c2ccc([N+](=O)[O-])cc12)C(=O)O,-10.4% [at 11.4 µM] (inactive),–
CCOC(=O)C1C(=O)C=C(/C=C/c2ccccc2)CC1c1ccc(Cl)cc1 (stereo not drawn),–,5.01 µM (active)
CCN1C(=O)/C(=C2\SC(=S)N(CCCOC)C2=O)c2ccccc21,–,1.58 µM (active)
CO[C@@H]1/C=C\O[C@@]2(C)Oc3c(C)c(O)c4c(c3C2=O)C(=N[C@H]2CC[C@H](O)O[C@@H]2C)C=C(NC(=O)/C(C)=C\C(=O)[C@@H]2C[C@@H]2[C@@H](O)[C@H](C)[C@@H](O)[C@H](C)[C@H](OC(C)=O)[C@@H]1C)C4=O,-9.54% [at 11.4 µM] (inactive),–
CCOC(=O)N1CCC(NC(=O)c2cc(S(=O)(=O)N3CCCC3)cn2C)CC1,-27.9% (inactive),–
CCOC(=O)NCc1ccc2c(c1)cc(C)n2C,–,2 µM (active)
Cc1ccc(CS(=O)(=O)CCC(=O)NCCCN2CCCC2)cc1,-13.9% (inactive),–
Cc1c(Cl)cccc1NC(=O)c1ccc(-n2ccnc2)nc1,–,0.794 µM (active)
O=S(=O)(C[C@H](O)C(Cl)(Cl)Cl)NNc1ccccc1,0.811% [at 2.29 µM] (inactive),–
O=C(Nc1cnn(Cc2ccc(Cl)cc2Cl)c1)c1cc(-c2cccs2)on1,–,2.51 µM (active)
COCCNc1ccnc(-c2c(C)noc2C)n1,–,2.51 µM (active)

SMILES,"activity, negative = inhibition",AC50
O=C(OCC(=O)c1ccc([N+](=O)[O-])cc1)/C(=C\c1ccc(Cl)cc1)NC(=O)c1ccccc1,–,12.6 µM (active)
O=C(COc1ccccc1)Nc1ccc(-c2nnc(-c3ccco3)o2)cc1,7.06% (inactive),–
Cc1ccc(C(=O)NC(=S)Nc2cc(-c3nc4ccccc4s3)ccc2C)cc1,-18.7% (inactive),–
Cc1cccc(NC(=O)CCSc2nc(C)cc(C)n2)c1,–,14.1 µM (active)
CCOC(=O)CCN1C(=O)[C@H]2[C@@H]3[C@H](O)[C@H](O)CC(=O)[C@H]3CC[C@H]2C1=O,-2.79% [at 11.4 µM] (inactive) and -9.9% [at 11.4 µM] (inactive),–
COC(=O)c1cc(NC(=O)CC2NC3CCCCC3NC2=O)cc(C(=O)OC)c1 (stereo not drawn),5.3% (inactive),–
COc1ccc2oc(=O)c(C(=O)Oc3ccc(NC(C)=O)cc3)cc2c1,-26.3% (inactive),–
O=C(NCCN1CCCCC1)c1ccc(I)cc1,–,25.1 µM (active)
COCCn1c(=O)cnc2cnc(Nc3cccc(OC)c3)nc21,–,0.794 µM (active)
CC(C)(C)NC(=O)Cn1cnc([N+](=O)[O-])n1,18.8% (inactive),–
Cc1nonc1NC(=O)OCCN1CCOC1=O,-12.4% (inactive),–
Cc1ccc(S(=O)(=O)N2CCN(S(C)(=O)=O)C2)cc1,14.9% (inactive),–
COC(=O)CC[C@@H](C)[C@H]1CC[C@H]2[C@H]3CC[C@H]4C[C@@H]5CC[C@@]4(C)C3(O5)[C@@H](Br)[C@@H](Br)[C@@]12C,-8.93% [at 11.4 µM] (inactive),–
CC(=O)c1cn(CC(=O)Nc2c(C)cccc2C)c2ccccc12,-15.1% (inactive),–
COC(=O)[C@@]1(Cc2ccc(F)cc2)[C@@H]2C(=CC(=O)[C@H]2CC(=O)C(=O)N(C)C)CN1C(=O)c1ccccc1,-12.2% (inactive),–
Cc1ccnc(NCn2nnc3ccccc32)c1,–,28.2 µM (active)
Oc1c(Br)cc(CN(Cc2cc(Br)c(O)c(Br)c2)C2CCCCC2)cc1Br,-5.68% [at 2.29 µM] (inactive),–
CC(C)SC(=N)N,-17.7% (inactive),–
Cc1n[nH]c(=S)n1/N=C/c1ccccc1OCc1ccc(Cl)cc1,–,1.58 µM (active)
O=C(c1cn(-c2ccccc2)nc1-c1cccs1)N1CCOCC1,–,15.8 µM (active)
Cc1nc2cnc(N3CCOCC3)nc2n(Cc2cccs2)c1=O,–,2 µM (active)
COc1cc(C)ccc1OCCCOc1ccccc1Cl,–,2.51 µM (active)
